The source of these data is PubChem BioAssay (NCI).

About 83,000 compounds went through this panel and 20% of them were active in at least one assay; those are over-represented in the sample as a whole.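 For each line, cells grew in 96-well plates with the test compound present at a single concentration for 48 hours.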 Values without a mark were called inactive. The source made the active and inactive calls.

In this assay the test system is LOX IMVI melanoma. As to the kind of experiment: NCI-60 one-dose screen, 48 h (100 = growth as untreated, 0 = no growth, -100 = all killed). As to conditions: 10 µM. On the procedure: Growth inhibition of the LOX IMVI human tumor cell line is measured as a screen for anti-cancer activity. Cells are grown in 96 well plates and exposed to the test compound for 48 hours. Compounds are tested at a single concentration, which is 10^-5 M for most compounds. The reported endpoint is percent growth (GI% or GIPRCNT), where numbers from 0 - 100% represent growth inhibition, and numbers from -100% - 0 represent cell death. For example, a value of 40 represents 60% growth inhibition. A value of 0 means no net growth occurred over the course of the experiment. A value of -40 indicates 40% of cells at the beginning of the experiment died by the end of the experiment. A value of -100 means all cells are dead at the end of the experiment.
NCI-60 Human Tumor Cell Lines Screen was performed using the standard one-dose NCI protocol, which is described in more detail at https://dtp.cancer.gov/discovery_development/nci-60/default.htm.
Compounds with GIPRCNT values below 10 were considered active. Activity score was based on GIPRCNT using the following formula: […]
Score is 0 for GIPRCNT values of 100 or above, 50 for GIPRCNT values of 0, and 100 for GIPRCNT values of -100.
With `CC(=O)CSc1ncnc2nc[nH]c12`, the growth is 42.2%.
In the case of `CCC(=O)C1C(=O)c2ccccc2C1=O` it was 98.1%; in that of `CCOC(=O)c1ccc(NC(C)=O)o1`, 95.4%; in that of `CCCC(=O)c1cccs1`, 95.9%.
In the case of `Cc1cccc(C)c1NC(=S)/N=C\c1c(O)[nH]c(=O)[nH]c1=O` it was 98.2%.
Take `OCC1OC(n2ccc3c2ncn2ncnc32)C(O)C1O` (stereo not given): the growth is 12.9%.
The same measure for `NNC(=O)CCCCl`: 91.3%.
As for `S=c1nc2[nH]c3ccccc3c2n[nH]1`, the growth was 89.6%.
As to `OCCOc1ccc(-c2cc(-c3ccccn3)nc(-c3ccccn3)c2)cc1`, the growth was -29.6% (active).
In the case of `O=C(CCCl)OCCOc1ccccc1` it was 96.6%; in that of `O=c1cc(Cl)nc2ccccn12`, 103%; in that of `CC1(C)OC2C(CO)OC(n3ccc(=O)[nH]c3=O)C2O1` (stereo not given), 101%.
`CC(C)Sc1ncnc2nc[nH]c12`: the growth is 100%.
Regarding `O=C(O)c1ccccc1Cc1ccc2c(c1)CCCC2`, the growth is 109%.
On to `Cc1ccc(C)c(CN(C)C)c1O`, for which the growth was 98.9%.
In the case of `COc1nc(Nc2cccc(C(F)(F)F)c2)nc(OC)n1` it was 107%; in that of `Nc1ccc(F)cc1F`, 102%; in that of `CC(=O)c1cccc(NS(=O)(=O)c2ccc(C)cc2)c1`, 66.5%.
As to `O=C(O)c1cc(I)ccc1O`, the growth was 92%.
The same measure for `COc1ccc(C(=O)C(=O)c2ccccc2)cc1`: 100%.
The same measure for `COc1nc2ccccc2s1`: 82.1%; for `COc1ccc(C(=O)/C(=N/Nc2ccccc2)c2ccc(OC)cc2)cc1`: 92.1%.
Consider `NCC(O)C(O)C(O)C(O)CO` (stereo not given), for which the growth was 97.8%.
The same measure for `Cc1ccc[n+](CCC(N)=O)c1`: 82%.
The same measure for `CCCCCCCCCCCCCCCCCCSC(=N)N`: 52.7%; for `OCCNc1ccccc1`: 94.3%.
`NC(=S)N/N=C/c1ccc(OC(=O)COc2ccccc2)cn1`: the growth is 19.1%.
Take `O=C(c1ccccc1O)N1CCCC1`: the growth is 99.7%.
In the case of `CCCCCCCCCCC(=O)CCCCCCCCCC` it was 94.6%.
The same measure for `CCCNS(=O)(=O)c1ccc(Cl)cc1`: 101%; for `Cc1ccc(S(=O)(=O)NC(=O)NCCSSCCNC(=O)NS(=O)(=O)c2ccc(C)cc2)cc1`: 98.2%.
The same measure for `ClCc1cccc2c(CCl)cccc12`: -51.8% (active); for `CCN(C(=O)Nc1ccccc1Cl)c1ccccc1`: 96.5%; for `CC(=O)OCC1CCC(COC(C)=O)CC1` (stereo not given): 94%.
Consider `CCOC(=O)/C(C)=C\c1ccc(OC)c(OC)c1`, for which the growth is 98%.
With `NNc1ncnc2nc[nH]c12`, the growth was 30.9%.
As for `NC(=S)N/N=C/c1ccc(OC(=O)COc2ccc(Cl)cc2)cn1`, the growth was 23.8%.
For `CSc1cnc2ccccc2n1`, the growth was 96.4%.
The same measure for `O=C(OC1CCCC1)c1ccccc1Cl`: 97%; for `N#C/C(=C\NC(=S)N=Nc1c(O)[nH]c2ccccc12)c1nc2ccccc2s1`: 96.6%.
